Assay outcomes deposited in PubChem by National Center for Advancing Translational Sciences (NCATS).
Sampled rows, rich in hits. Any-hit rate of the full collection: about 12%.
BAZ2B block: inhibitors of human BAZ2B bromodomain | Q9UIF8 | AlphaScreen BAZ2B-H3K14Ac peptide displacement | Potency, µM (series often up to 114 µM), most hits filed as inhibitors | 360,000 tested, 4.4% active | AID 504333; also: nearly all actives have a fitted effect of over 60% in size
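AlphaScreen displacement: compounds (up to 110uM) incubated 30 min at room temperature with a preformed 50 nM BAZ2B/50 nM biotinylated H3K14Ac peptide complex in PBS pH 7.4 with Tween-20. Donor and acceptor beads at 10 ug/mL final added, 20 min light-protected before reading.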
JMJD2A Tudor: blocks the human JMJD2A Tudor domain | Potency, µM (top dose mostly 114 µM), actives largely listed as inhibitors | AID 504339 | 390,000 tested, 4.4% active | O75164 | AlphaScreen JMJD2A-Tudor / H3K4me3 peptide binding; also: nearly all actives have a fitted effect of over 50% in size
HP1b chromo inh: HP1-beta chromodomain-methylated histone interaction inhibition. P83916. AlphaScreen HP1-beta / biotin-H3K9me3 peptide binding. Potency, µM (doses to about 114 µM), usual class: inhibitors. 390,000 tested, 0.56% active. AID 540317; also: nearly all actives have a fitted effect of over 70% in size
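AlphaScreen: HP1-beta (50 nM) preformed 30 min with biotin-H3(1-18)K9me3 peptide (50 nM) in PBS pH 7.4, 0.01% Tween-20. Compound added for 30 min at RT, then streptavidin donor/nickel chelate acceptor beads (10 ug/mL) for 30 min.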
G9a inh: inhibitors of human histone lysine methyltransferase G9a | Q96KQ7 | G9a H3K9 monomethylation, AlphaScreen, 2 h | Potency, µM (titrated, usually from 102 µM), most hits filed as inhibitors | 350,000 tested, 8.8% active; also: nearly all actives have a fitted effect of over 75% in size
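G9a (20 nM) was preincubated 15 min with compound, then reacted 2 h at room temperature with 500 nM biotin-H3K9 peptide and 20 µM SAM. Monomethyl-H3K9 detected by AlphaScreen using anti-H3K9me1 antibody.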
Sfp PPTase inh: blocks B. subtilis Sfp PPTase activity. Q9F4F7. Potency, µM, actives largely listed as inhibitors. 310,000 tested, 3.5% active. AID 1490. Biochemical Sfp PPTase activity, qHTS;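 also: the enzyme is Sfp with the accession as filed and its product quenches rhodamine fluorescence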
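Buffer: 50 mM Hepes-Na pH 7.6, 10 mM MgCl2, 0.01% Nonidet P-40, 0.01% BSA. Enzyme 15 nM, pre-exposed to compound 15 min; substrates then added and fluorescence change tracked over 30 min.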
L3MBTL1 block: L3MBTL1 (human) inhibition | Q9Y468 | AlphaScreen L3MBTL1–H3K9me1 peptide binding | Potency, µM (titrated, usually from 57.1 µM), most hits filed as inhibitors | 230,000 tested, 0.66% active | AID 485360; also: nearly all actives have a fitted effect of over 60% in size
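L3MBTL1 (50 nM) pre-complexed 30 min with biotinylated H3(1-15)K9me1 peptide (75 nM), then compounds added for 30 min at room temperature; AlphaScreen streptavidin donor/nickel chelate acceptor beads (10 ug/mL final) read after 30 min dark incubation.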
Numbers stand for hits; i = inactive; ? = inconclusive; nt = no result given; [ ] = dose if it differs, or a comment. Calls follow the shape of the dose curve; as a rule, active = well fitted curve in the direction sought with a large enough effect; inconclusive = small, poorly fitted or top-dose-only effect, or another doubt; inactive = no such curve, though single readings can be large; an effect the other way counts as inactive or inconclusive.

SMILES	BAZ2B block	JMJD2A Tudor	HP1b chromo inh	G9a inh	Sfp PPTase inh	L3MBTL1 block
Clc1cncc(Cl)c1NNc1c2ccccc2nc2ccccc12	?	?	i	1.3µM	i	i
Cc1cc(C)c2c(N)c(C(=O)N3CCc4ccccc4C3)sc2n1	i	i	i	71µM	56µM	i
CC1CCN(N=Nc2nc3c([nH]2)c(=O)n(C)c(=O)n3C)CC1	nt	i	i	nt	nt	nt
C=Cc1ccc(Cn2c(=O)n(C)c(=O)c3sccc32)cc1	i	i	i	nt	i	i
CC(=O)Nc1ccc(N2C(=O)CC(N3CC(C)OC(C)C3)C2=O)cc1 (stereo not drawn)	i	i	i	22.4µM	i	i
CCSc1ncnc2nc[nH]c12	nt	i	i	nt	nt	nt
CCCCN(C(=O)COC(=O)COc1c(C)cc(C)cc1C)c1c(N)n(CCC)c(=O)[nH]c1=O	i	i	i	i	nt	i
Cc1ccc(NC(=O)CN2C(=O)CC(c3ccco3)Sc3ccccc32)cc1Cl (stereo not drawn)	i	i	i	i	nt	nt
Cc1ccc(C(=O)C2=C(O)C(=O)N(Cc3ccco3)C2c2cccc(Cl)c2)o1 (stereo not drawn)	?	25µM	i	40µM	i	nt
CCOC(=O)c1ccccc1NC(=O)CSc1ccc(-c2sc(C)nc2C)nn1	i	i	i	i	nt	nt
CCCc1nnc2n1N=C(c1ccc(C)cc1)CS2	i	i	i	79µM	i	nt
Cc1cc(SC#N)cc(C)c1NC(=O)CCl	i	i	i	?	i	i
O=C(CCSc1ccc(Cl)cc1)NCc1ccccn1	i	i	i	i	i	i
CC(=O)Nc1ccc2nc(NC(=O)C(Cl)(Cl)Cl)sc2c1	i	i	i	50µM	i	i
C=CCn1c(SCC(=O)NCC2CCCO2)nc2scc(-c3ccccc3)c2c1=O (stereo not drawn)	i	i	i	i	i	nt
COc1ccc(/C=C/c2cc(O)cc(O[C@H]3OC(CO)C(O)C(O)C3O)c2)cc1 (stereo partly drawn)	nt	nt	nt	nt	i	nt
O=C(/C=C/c1ccc(Br)o1)Nc1nnc(C2CC2)s1	i	nt	nt	56.2µM	?	i
CCOC(=O)CC1C(=O)NCCN1C(=S)NC(=O)c1ccccc1OC (stereo not drawn)	i	28µM	i	nt	i	nt
CC(NC(=O)c1ccc(OC2CCN(Cc3ccccn3)CC2)cc1)c1nccs1 (stereo not drawn)	?	i	i	i	i	nt
O=C(CSc1ccc(-c2ccccn2)nn1)c1ccccc1	3.5µM	7.1µM	i	?	i	nt
COc1ccc(S(=O)(=O)Cc2ccc(C(=O)N3CCN(C(=O)c4ccco4)CC3)o2)cc1	i	i	i	?	i	i
C[n+]1cnc(-c2ccccc2)cc1-c1ccccc1	i	22µM	?	?	i	i
COc1ccc(CN2CCN(Cc3cccc(Oc4ccccc4)c3)CC2)c(OC)c1OC	20µM	4µM	25µM	45µM	?	nt
CCS(=O)(=O)c1ccc2oc(Nc3ccc(C(C)C)cc3)nc2c1	i	?	16µM	1.8µM	18µM	nt
O=C(CCNS(=O)(=O)c1ccc(Cl)cc1)NCc1cccs1	i	i	i	i	i	nt
SMILES	BAZ2B block	JMJD2A Tudor	HP1b chromo inh	G9a inh	Sfp PPTase inh	L3MBTL1 block
CN(C)c1ccc(/C=C/c2cccc[n+]2[O-])cc1	i	i	i	50.1µM	i	i
Cc1ccc(CN(Cc2ccccc2)C(=S)NCC(=O)NCc2cccnc2)o1	i	?	i	28.2µM	25.1µM	i
Cc1ccc(-n2nc(C)c(C(=O)O)n2)c(C)c1	i	i	i	79.4µM	i	i
O=C(c1ccco1)N1CCC2(CCCN(C(c3ccccc3)c3ccccc3)C2)CC1	nt	nt	nt	i[12.7 µM]	i	nt
CCOC(=O)c1[nH]c2ccc(F)cc2c1NC(=O)c1ccccc1C(=O)O	i	i	i	14.1µM	i	nt
Cc1cc2nc(SCCOC(=O)Nc3ccc(Cl)cc3)nc(C)c2cc1C	i	i	i	2µM	i	i
Cc1cccc(N2C(=O)CC(Sc3nnc(C)s3)C2=O)c1 (stereo not drawn)	i	i	i	10µM	i	i
O=C(COc1ccc(Cl)cc1Cl)NNC(=S)Nc1ccc(F)cc1	i	i	i	11µM	i	i
O=C(C1CC(=O)N(c2ccc(Cl)cc2)C1)N1CCCCCC1 (stereo not drawn)	i	i	i	?	i	nt
CCn1ccnc1CN(C)C(=O)CC1C(=O)NCCN1Cc1c(F)cccc1Cl (stereo not drawn)	i	i	i	?	i	i
Cc1ccc(Cl)cc1NC(=O)Nc1cccs1	i	i	i	?	50.1µM	i
CCSc1nnc2n(-c3ccc(OC)cc3)c(=O)c3c4c(sc3n12)CCCC4	i	i	i	i	i	nt
Cc1ccc(S(=O)(=O)/C=C\C#N)cc1	nt	nt	nt	nt	44.7µM	nt
Cc1cc(C(=O)N/N=C/c2cccc([N+](=O)[O-])c2)c(C)o1	i	i	i	i	i	i
Cc1ccc2oc(-c3ccc(C)c(NC(=O)c4ccc(N5CCC(C)CC5)c([N+](=O)[O-])c4)c3)nc2c1	i	i	i	i	nt	nt
Nc1c(C(=O)Nc2ccccc2)nnn1Cc1ccc(F)cc1Cl	?	i	i	i	nt	nt
CCN(CC(=O)Nc1c(C(=O)OC)[nH]c2ccc(Cl)cc12)c1ccc2c(c1)OCO2	39.8µM	56.2µM	?	28.2µM	i	i
COc1ccc2ccccc2c1CNC(=O)CC1C(=O)NCCN1CC(C)C (stereo not drawn)	i	i	i	45µM	i	i
COc1ccc(C2=NO[C@@H]3C(=O)N(c4cccc(C)c4C)C(=O)[C@H]23)cc1OC	i	i	i	i	i	nt
CCOc1ccc(CN2CCNC(=O)C2CC(=O)NC2CCCCCC2)cc1 (stereo not drawn)	i	i	i	40µM	i	nt
CCC(CO)NCC(O)COCc1ccc2c(c1)OCO2 (stereo not drawn)	79µM	50µM	i	?	i	nt
COc1cccc(-n2c(=O)c3ccccc3n3c(=S)[nH]nc23)c1	i	11µM	i	1.6µM	?	nt
CCC1(C)CC(=O)N(c2ccc(F)c(Cl)c2)C(=O)C1	i	i	i	i	i	nt
Cc1ccc(S(=O)(=O)Nc2cccc3ccccc23)cc1	nt	i	i	nt	nt	nt
Cn1c(C(=O)N2CCOCC2)cc2c(=O)n3ccccc3nc21	i	i	i	i	i	nt
COCCNC(=O)c1cc2cc(Cl)cc(Cl)c2oc1=O	i	i	?	45µM	i	i
COc1ccc(CN2CCNC(=O)C2CC(=O)NC2CCCCCC2)cc1C (stereo not drawn)	?	i	i	nt	i	nt
COc1ccc(C2(C(=O)c3ccccc3)C(=O)c3ccccc3C2=O)cc1	22µM	35µM	?	nt	45µM	i
CCNC(=O)Oc1ccc[nH]c1=O	?	i	i	i[2.33 µM]	25µM	i
CC(C)N(C(=O)[C@H]1C[C@H](CC(=O)NCCC2=CCCCC2)C(=O)N2CCc3c([nH]c4ccc(Cl)cc34)[C@]12C)C(C)C	nt	?	i	nt	nt	i
